# According to ChEMBL document CHEMBL1961873, “Compounds: GSK PKIS; Assays: Nanosyn kinase panel” (2012):
# Legend:
# [1] = biological target: T1, Serine/threonine-protein kinase Nek9 (Homo sapiens) (UniProt Q8TD19); conditions: at 1 µM;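 further: each value is a mean percent inhibition of NEK9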
# T1 sequence (whole entry): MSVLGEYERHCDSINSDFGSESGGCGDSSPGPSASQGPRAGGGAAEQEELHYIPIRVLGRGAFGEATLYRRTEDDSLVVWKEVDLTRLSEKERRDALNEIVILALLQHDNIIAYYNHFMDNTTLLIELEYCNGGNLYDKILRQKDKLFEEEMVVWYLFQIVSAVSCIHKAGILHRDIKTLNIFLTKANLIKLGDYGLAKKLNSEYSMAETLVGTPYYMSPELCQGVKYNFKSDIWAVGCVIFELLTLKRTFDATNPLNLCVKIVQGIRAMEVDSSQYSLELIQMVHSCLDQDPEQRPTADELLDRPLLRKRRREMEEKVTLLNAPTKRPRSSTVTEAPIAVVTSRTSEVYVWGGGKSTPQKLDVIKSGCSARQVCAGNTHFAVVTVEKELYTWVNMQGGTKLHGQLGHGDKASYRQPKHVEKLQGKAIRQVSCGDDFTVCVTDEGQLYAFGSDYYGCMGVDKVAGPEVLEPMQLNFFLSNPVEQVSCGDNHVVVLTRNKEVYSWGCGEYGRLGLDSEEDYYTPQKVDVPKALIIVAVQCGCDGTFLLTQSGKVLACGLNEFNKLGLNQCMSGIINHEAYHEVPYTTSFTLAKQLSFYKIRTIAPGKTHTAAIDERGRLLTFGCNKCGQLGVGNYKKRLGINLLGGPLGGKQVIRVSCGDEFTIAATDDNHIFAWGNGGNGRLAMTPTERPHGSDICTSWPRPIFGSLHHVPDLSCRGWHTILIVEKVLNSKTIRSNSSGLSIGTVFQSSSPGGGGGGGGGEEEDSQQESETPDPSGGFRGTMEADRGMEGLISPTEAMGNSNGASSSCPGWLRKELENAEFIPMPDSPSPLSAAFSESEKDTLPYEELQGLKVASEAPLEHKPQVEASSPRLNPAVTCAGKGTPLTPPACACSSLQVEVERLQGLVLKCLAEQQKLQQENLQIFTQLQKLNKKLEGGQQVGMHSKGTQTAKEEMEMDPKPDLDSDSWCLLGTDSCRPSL
# [2] = biological target: Serine/threonine-protein kinase PLK1 (Homo sapiens) (UniProt P53350); conditions: at 0.1 µM
# [3] = biological target: Serine/threonine-protein kinase PLK1 (Homo sapiens) (UniProt P53350); conditions: at 1 µM
# [4] = biological target: T2, Dual specificity protein kinase TTK (Homo sapiens) (UniProt P33981); conditions: at 0.1 µM
# T2 sequence (whole entry): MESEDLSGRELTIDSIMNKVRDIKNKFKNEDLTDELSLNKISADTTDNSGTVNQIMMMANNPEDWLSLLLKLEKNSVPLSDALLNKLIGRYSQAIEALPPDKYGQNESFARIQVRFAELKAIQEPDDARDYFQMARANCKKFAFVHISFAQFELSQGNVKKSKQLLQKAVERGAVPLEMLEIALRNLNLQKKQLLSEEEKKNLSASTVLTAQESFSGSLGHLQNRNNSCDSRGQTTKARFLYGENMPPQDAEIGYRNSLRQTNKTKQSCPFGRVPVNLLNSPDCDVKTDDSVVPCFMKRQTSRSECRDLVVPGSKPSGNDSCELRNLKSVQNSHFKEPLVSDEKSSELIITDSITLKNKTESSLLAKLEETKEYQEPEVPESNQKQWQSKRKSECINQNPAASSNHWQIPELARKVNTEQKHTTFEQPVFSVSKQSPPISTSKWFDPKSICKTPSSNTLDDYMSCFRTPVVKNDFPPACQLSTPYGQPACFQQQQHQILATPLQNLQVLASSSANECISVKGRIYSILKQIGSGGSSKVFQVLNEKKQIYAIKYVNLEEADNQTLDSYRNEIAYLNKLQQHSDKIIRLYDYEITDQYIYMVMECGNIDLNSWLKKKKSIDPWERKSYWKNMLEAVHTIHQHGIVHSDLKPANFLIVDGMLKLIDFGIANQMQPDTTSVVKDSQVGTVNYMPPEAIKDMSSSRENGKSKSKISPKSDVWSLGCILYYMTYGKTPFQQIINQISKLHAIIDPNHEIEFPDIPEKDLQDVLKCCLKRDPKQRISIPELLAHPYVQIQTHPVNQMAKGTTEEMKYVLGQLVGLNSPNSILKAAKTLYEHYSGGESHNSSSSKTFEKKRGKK
# [5] = test system: T3, Receptor-type tyrosine-protein kinase FLT3 (Homo sapiens), P36888 [D835Y]; conditions: at 1 µM
# T3 sequence (whole entry): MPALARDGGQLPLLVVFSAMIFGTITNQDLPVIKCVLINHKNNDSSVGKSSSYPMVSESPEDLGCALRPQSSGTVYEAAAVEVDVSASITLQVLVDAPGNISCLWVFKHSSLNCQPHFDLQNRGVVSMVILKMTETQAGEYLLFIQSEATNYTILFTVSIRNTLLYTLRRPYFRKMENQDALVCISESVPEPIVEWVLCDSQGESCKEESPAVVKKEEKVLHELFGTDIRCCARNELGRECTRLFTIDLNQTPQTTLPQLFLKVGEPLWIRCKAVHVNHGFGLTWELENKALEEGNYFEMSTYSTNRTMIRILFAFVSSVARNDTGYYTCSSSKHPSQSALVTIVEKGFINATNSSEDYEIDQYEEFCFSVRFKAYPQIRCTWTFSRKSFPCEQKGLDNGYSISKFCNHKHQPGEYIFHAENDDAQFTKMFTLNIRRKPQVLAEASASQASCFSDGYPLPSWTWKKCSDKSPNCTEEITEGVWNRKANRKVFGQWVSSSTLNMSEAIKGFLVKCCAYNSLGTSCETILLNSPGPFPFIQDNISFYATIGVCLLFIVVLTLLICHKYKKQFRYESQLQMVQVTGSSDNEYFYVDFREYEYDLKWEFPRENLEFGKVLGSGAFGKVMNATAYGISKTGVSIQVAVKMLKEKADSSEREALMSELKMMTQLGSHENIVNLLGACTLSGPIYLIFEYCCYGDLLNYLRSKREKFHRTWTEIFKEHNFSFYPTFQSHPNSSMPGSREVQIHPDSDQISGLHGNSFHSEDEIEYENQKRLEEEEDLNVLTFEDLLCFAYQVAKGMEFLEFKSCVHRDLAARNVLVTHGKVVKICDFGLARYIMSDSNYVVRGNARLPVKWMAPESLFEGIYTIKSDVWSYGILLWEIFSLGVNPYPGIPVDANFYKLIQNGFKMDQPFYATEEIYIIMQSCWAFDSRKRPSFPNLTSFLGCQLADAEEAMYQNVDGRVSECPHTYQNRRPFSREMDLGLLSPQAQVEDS
# [6] = biological target: Vascular endothelial growth factor receptor 3 (Homo sapiens) (UniProt P35916); conditions: at 0.1 µM
# [7] = biological target: Vascular endothelial growth factor receptor 3 (Homo sapiens) (UniProt P35916); conditions: at 1 µM
# [8] = biological target: Macrophage colony-stimulating factor 1 receptor (Homo sapiens) (UniProt P07333); conditions: at 0.1 µM
# [9] = biological target: Macrophage colony-stimulating factor 1 receptor (Homo sapiens) (UniProt P07333); conditions: at 1 µM
# [10] = biological target: Tyrosine-protein kinase Fyn (Homo sapiens) (UniProt P06241); conditions: at 0.1 µM
# Chain of Tyrosine-protein kinase Fyn (Homo sapiens) (P06241 2-537 limits assumed): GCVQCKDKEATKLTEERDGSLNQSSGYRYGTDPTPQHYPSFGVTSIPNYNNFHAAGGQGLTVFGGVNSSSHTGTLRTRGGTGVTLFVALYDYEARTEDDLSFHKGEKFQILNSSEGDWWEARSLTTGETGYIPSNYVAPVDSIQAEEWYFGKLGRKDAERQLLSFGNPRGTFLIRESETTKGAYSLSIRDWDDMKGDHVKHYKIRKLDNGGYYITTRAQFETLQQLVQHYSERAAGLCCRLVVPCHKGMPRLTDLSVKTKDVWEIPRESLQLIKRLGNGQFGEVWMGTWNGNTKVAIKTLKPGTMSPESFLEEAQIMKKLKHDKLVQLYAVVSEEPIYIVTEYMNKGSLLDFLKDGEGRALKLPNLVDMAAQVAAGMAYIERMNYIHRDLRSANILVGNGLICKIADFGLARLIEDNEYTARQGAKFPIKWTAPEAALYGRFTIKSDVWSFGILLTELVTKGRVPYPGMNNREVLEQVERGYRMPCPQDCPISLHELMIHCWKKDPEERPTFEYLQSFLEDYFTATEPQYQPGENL
# Chain of Vascular endothelial growth factor receptor 3 (Homo sapiens) (P35916 whole entry): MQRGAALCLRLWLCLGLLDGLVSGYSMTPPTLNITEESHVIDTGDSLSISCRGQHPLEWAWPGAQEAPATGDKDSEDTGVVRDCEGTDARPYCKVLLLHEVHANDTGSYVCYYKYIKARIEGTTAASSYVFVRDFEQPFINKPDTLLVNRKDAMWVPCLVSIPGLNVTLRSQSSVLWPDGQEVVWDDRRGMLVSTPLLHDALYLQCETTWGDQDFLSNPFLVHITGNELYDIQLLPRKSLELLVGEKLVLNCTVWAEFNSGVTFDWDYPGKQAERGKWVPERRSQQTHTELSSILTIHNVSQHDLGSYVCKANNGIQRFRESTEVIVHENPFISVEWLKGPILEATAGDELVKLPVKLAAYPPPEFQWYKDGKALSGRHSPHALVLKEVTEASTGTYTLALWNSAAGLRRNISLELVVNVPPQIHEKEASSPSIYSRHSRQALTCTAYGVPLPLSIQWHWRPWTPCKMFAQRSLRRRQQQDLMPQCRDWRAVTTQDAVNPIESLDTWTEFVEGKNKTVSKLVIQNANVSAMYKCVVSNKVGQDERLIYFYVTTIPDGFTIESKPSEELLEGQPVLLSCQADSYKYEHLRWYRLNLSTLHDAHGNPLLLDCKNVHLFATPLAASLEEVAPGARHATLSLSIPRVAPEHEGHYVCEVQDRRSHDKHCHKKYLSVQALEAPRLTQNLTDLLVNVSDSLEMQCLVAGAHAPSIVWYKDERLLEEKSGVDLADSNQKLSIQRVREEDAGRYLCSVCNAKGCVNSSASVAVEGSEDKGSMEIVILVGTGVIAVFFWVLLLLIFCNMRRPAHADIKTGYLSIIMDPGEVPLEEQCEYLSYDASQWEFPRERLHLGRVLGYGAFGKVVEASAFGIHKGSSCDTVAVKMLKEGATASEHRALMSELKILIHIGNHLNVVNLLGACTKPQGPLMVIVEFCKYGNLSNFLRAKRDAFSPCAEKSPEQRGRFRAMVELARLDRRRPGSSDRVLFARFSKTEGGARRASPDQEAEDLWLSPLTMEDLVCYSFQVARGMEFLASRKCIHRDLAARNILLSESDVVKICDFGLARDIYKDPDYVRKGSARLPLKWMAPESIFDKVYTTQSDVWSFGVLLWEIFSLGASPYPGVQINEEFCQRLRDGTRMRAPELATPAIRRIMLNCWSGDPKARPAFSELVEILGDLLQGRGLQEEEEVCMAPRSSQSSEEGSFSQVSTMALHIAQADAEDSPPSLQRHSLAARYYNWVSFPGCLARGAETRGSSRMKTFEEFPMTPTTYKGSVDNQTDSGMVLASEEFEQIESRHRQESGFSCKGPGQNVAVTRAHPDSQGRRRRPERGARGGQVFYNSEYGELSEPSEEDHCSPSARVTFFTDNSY
# Chain of Serine/threonine-protein kinase PLK1 (Homo sapiens) (P53350 whole entry): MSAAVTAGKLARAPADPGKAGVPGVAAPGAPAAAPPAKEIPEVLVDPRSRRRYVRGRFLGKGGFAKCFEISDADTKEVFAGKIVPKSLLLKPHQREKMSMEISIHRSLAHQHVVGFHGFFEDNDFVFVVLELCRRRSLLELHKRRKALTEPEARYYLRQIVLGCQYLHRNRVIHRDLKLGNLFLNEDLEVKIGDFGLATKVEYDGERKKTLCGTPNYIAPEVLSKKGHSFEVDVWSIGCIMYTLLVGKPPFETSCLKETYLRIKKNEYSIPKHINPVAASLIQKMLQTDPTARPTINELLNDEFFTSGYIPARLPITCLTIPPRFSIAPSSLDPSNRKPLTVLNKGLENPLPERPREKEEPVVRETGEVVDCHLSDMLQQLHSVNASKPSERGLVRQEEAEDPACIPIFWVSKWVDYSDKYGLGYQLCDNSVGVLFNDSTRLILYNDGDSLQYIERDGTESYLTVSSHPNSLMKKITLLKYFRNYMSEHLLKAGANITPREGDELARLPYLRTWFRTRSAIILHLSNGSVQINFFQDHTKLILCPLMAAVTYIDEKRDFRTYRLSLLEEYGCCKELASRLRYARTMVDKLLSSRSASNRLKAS
# Chain of Macrophage colony-stimulating factor 1 receptor (Homo sapiens) (P07333 whole entry): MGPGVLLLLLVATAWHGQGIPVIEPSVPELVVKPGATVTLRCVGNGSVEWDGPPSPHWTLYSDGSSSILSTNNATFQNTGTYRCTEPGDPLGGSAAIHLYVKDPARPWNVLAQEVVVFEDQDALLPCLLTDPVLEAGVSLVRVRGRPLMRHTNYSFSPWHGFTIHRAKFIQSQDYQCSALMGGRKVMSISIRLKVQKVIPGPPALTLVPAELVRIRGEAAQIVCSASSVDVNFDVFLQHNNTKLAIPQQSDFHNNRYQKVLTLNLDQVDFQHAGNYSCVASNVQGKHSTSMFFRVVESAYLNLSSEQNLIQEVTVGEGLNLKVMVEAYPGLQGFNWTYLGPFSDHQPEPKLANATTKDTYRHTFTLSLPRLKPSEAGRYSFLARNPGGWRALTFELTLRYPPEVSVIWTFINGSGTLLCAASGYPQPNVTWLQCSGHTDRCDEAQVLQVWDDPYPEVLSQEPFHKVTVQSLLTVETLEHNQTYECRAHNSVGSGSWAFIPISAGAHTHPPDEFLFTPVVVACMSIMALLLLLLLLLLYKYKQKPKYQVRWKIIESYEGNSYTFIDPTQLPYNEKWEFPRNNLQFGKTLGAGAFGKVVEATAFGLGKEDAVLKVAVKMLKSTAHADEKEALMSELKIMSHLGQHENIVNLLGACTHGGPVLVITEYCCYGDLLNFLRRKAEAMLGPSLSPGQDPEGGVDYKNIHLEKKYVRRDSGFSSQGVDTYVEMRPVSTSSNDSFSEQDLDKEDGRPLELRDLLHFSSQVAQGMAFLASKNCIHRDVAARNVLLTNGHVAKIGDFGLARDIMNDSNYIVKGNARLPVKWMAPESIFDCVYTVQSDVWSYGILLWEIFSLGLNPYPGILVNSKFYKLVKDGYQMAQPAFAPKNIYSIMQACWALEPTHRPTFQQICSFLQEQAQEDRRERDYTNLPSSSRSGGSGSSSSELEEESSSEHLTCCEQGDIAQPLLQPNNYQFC
SMILES,inhibition [1] [%],inhibition [2] [%],inhibition [3] [%],inhibition [4] [%],inhibition [5] [%],inhibition [6] [%],inhibition [7] [%],inhibition [8] [%],inhibition [9] [%],inhibition [10] [%]
Cc1ccc(NC(=O)CC2CC2)cc1-c1ccc(C(=O)NCC2CC2)cc1,7.42,3.49,1.97,5.15,0.64,0.87,-0.77,2.08,-0.55,1.7
Cc1ccc2c(-c3ccnc(Nc4ccc5c(c4)OCCO5)n3)c(-c3ccc(C(F)(F)F)cc3)nn2n1,1.95,-2.52,2.75,4.62,-0.37,-1.78,2.51,-1.16,14.6,1.42
c1ccc(Nc2ncc(-c3ccccc3)o2)cc1,10.2,5.96,5.42,18.1,9.89,3.79,11.7,3.76,22.9,3.46
COC(=O)c1ccc2c(c1)C(=Cc1cc(Br)c(O)c(Br)c1)C(=O)N2,11.3,5.7,17.4,13.3,4.72,1.46,9.65,2.87,16.5,5.27
O=S(=O)(CCOCc1ccc(-c2ccc3ncnc(Nc4ccc(OCc5cccc(F)c5)c(Cl)c4)c3c2)o1)c1ccccc1,0.79,2.52,2.68,6.45,-7.19,5.04,14,-1.86,7.49,2.16
NC(=O)c1sc(-n2cnc3ccccc32)cc1OCc1ccccc1Br,23.5,78.3,95.3,10.6,-5.34,2.98,4.24,-0.73,7.89,3.58
CCCN1CCCC(c2ccc(Nc3nc(Nc4cc(F)ccc4C(N)=O)c4cc[nH]c4n3)c(OC)c2)C1 (stereo not given),12.8,13.3,48.1,75.9,43.4,-0.55,4.1,34.6,78.6,3.45
CCn1c(-c2nonc2N)nc2ccc(F)cc21,6.41,6.39,4.59,12.1,1.01,6.14,6.77,1.29,0.35,2.04
COc1ccc2ncnc(Nc3ccc(OCc4ccccc4)cc3)c2c1,4.48,2.95,0.42,2.89,8.02,-0.47,0.28,3.05,3.66,2.39
CC(C)c1ccc(Nc2nccc(-c3cnn4ncccc34)n2)cc1,11,2.9,4.81,5.54,23.1,0.79,9.77,23,72.1,1.04
O=C1Nc2ccc(-c3cccnc3)cc2C1=Cc1cc(Br)c(O)c(Br)c1,0.27,3.43,7.7,6.45,13.7,2.46,4.42,4.24,7.78,2.17
COc1ccc(-c2nn3ncccc3c2-c2ccnc(Nc3cccc(C(F)(F)F)c3)n2)cc1,3.9,1.94,0.44,5.91,-4.73,1.62,10.2,2.47,19.4,1.38
N#Cc1c(NC(=O)c2ccccc2F)sc2c1CCCC2,1.33,-2.61,0.29,1.48,-1.19,-2.53,0.3,-4.22,-1.66,1.38
NS(=O)(=O)c1cccc(-c2cc3ccncc3cc2OCc2ccccc2)c1,5.52,3.05,4.2,7.53,-1.3,15.2,18.5,4.7,5.36,4.1
CS(=O)(=O)CCNCc1nc(-c2ccc3ncnc(Nc4ccc(OCc5cccc(C(F)(F)F)c5)cc4)c3c2)cs1,-0.39,1.34,3.51,3.6,4.19,3.13,2.21,0.88,8.87,1.59
CN(C)c1cc2c(Nc3ccc4c(cnn4Cc4ccccc4)c3)ncnc2cn1,6.27,3.14,3.09,5.61,1.61,2.71,2.4,1.36,3.34,3.84
CN1CCN(C(=O)c2ccc(NC(=O)Nc3ccc(N(C)c4ccnc(Nc5ccc(CS(C)(=O)=O)cc5)n4)cc3)cc2)CC1,30.1,2.98,3.2,2.87,25.1,8.95,37.5,87.7,81.2,0.29
